Assay outcomes: PubChem, National Center for Advancing Translational Sciences (NCATS)
S-ASM inh: Inhibitors of Secretory Acid Sphingomyelinase (S-ASM): qHTS. Potency, µM (titrated, usually from 57.5 µM), without a hit: top-dose activity change, negative = inhibition, most hits filed as inhibitors. Sphingomyelin phosphodiesterase (Homo sapiens), P17405. placental ASM, HMU-PC fluorogenic substrate, 60 min. 340,000 tested, 0.006% active. AID 504937, 2011; active = well fitted inhibition curve with a large enough effect; inconclusive = small, poorly fitted or top-dose-only effect; inactive = no such curve, though single readings can be large or run the other way; also: potency is read from the fitted curve at half-maximal effect
Target sequence (P17405 47-631 limits assumed): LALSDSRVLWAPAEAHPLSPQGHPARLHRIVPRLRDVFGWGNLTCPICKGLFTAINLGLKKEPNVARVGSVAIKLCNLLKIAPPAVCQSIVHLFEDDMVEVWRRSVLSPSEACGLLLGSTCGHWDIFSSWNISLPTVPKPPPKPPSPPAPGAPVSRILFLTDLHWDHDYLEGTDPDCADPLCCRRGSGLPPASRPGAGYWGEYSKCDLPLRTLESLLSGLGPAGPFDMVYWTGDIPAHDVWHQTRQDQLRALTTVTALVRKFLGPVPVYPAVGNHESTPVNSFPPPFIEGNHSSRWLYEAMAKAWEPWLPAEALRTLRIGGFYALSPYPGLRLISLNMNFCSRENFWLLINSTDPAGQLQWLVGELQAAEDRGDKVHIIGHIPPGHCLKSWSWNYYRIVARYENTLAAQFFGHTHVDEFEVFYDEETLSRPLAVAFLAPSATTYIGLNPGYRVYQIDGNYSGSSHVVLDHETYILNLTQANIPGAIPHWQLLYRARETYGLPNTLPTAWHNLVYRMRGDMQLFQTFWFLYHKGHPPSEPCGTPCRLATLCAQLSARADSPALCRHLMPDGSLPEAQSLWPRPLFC
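Human placenta-derived ASM preincubated with compound 10 min at room temperature, then reacted with 9 uM (final) fluorogenic HMU-PC substrate for 60 min at 37 C. Stop solution raises pH to 10; fluorescence read at Ex 386/Em 447 nm.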
Menin MLL FP FL: qHTS Assay for Inhibitors Targeting the Menin-MLL Interaction in MLL Related Leukemias: Competition With Fluorescein Labeled MLL-derived Peptide. Fluorescence polarization, fluorescein-MLL peptide displacement from menin. FP activity change, % at 61.4 µM. 290,000 tested, under 10 active; active = well fitted curve in the direction sought with a large enough effect in the polarisation, not every such curve was filed as active; inconclusive = small, poorly fitted or top-dose-only effect, or effect the other way, or a change in a side signal; inactive = no such curve, though single readings can be large or run the other way; the % refers to the polarisation; also: % of control where 0% means no effect
MLL CXXC-DNA inh: qHTS Fluorescence Polarization Assay for Inhibitors of MLL CXXC domain - DNA interaction; Histone-lysine N-methyltransferase 2A (Homo sapiens), Q03164; MLL-CXXC / FITC-HOXA9 DNA fluorescence polarization; Potency, µM (highest dose often 115 µM), without a hit: at the highest dose activity change, negative = inhibition, most hits filed as inhibitors; 290,000 tested, 0.037% active; AID 2662, 2010; active = well fitted inhibition curve with a large enough effect in the polarisation, with a control signal flat, not every such curve was filed as active; inconclusive = small, poorly fitted or top-dose-only effect, or effect the other way, or a change in a side signal; inactive = no such curve, though single readings can be large or run the other way; the % refers to the polarisation; also: potency is read from the fitted curve at half-maximal effect
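Fluorescence polarization: 7 uM MLL-CXXC (stock) preincubated 5 min with compounds, then 50 nM fluorescein-HOX-A9 DNA (stock) added; 30 min ambient. Buffer 50 mM Tris-HCl pH 7.5, 50 mM NaCl, 1 mM DTT, 0.05% BSA.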
Menin-MLL TR inh: qHTS Assay for Inhibitors Targeting the Menin-MLL Interaction in MLL Related Leukemias: Competition With Texas Red Labeled MLL-derived Mutant Peptide | O00255 | Menin + Texas Red MLL mutant peptide, fluorescence polarization | Potency, µM (top dose mostly 61.6 µM), for the others: at the top dose FP activity change, negative = inhibition, actives largely listed as inhibitors | 270,000 tested, 0.23% active; active = well fitted inhibition curve with a large enough effect in the polarisation, with a control signal flat, not every such curve was filed as active; inconclusive = small, poorly fitted or top-dose-only effect, or effect the other way, or a change in a side signal; inactive = no such curve, though single readings can be large or run the other way; the % refers to the polarisation; also: potency is read from the fitted curve at half-maximal effect; % of control where 0% means no effect
MBNL1 CUG block: qHTS Assay for Inhibitors of MBNL1-poly(CUG) RNA binding; Potency, µM (titrated, usually from 57.5 µM), for the others: top-dose activity change, negative = inhibition, usual class: inhibitors; Muscleblind-like protein 1 (Homo sapiens), Q9NR56; 280,000 tested, 0.036% active; TR-FRET MBNL1-His/biotin-(CUG)12 binding, 665/545 ratio; active = well fitted inhibition curve with a large enough effect in the signal ratio, with a control signal flat, not every such curve was filed as active; inconclusive = small, poorly fitted or top-dose-only effect, or effect the other way, or a change in a side signal; inactive = no such curve, though single readings can be large or run the other way; the % refers to the signal ratio; also: potency is read from the fitted curve at half-maximal effect; % is scaled to controls: 0 for no effect and ±100 for the full control effect
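TR-FRET readout: Ex 340 nm, 665/545 nm emission ratio, normalized to buffer-only (basal) and MBNL1-(CUG)12 controls. Complex of MBNL1-His with Biotin-(CUG)12, compounds 92 nM–58 uM, incubated 60 min at room temperature.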
Akt phos inh: HTS Assay for Inhibitors of Akt Phophorylation: Primary Screen. Neuro2A IGF-stimulated pAkt S473 HTRF, 20 min; stronger effect = lower value. activity change, % for hits at 50 µM. 360,000 tested, 0.32% active. AID 651550, 2012; in the data active = activity change below about -80%; inconclusive = mostly about -51% to -80%; also: % is scaled to controls: 0 for no effect and ±100 for the full control effect
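Neuro2A cells in DMEM with 0.5% FBS, overnight at 37 deg C, given compound at single 50 µM final, then IGF (6 nM final) for 20 min at 37 deg C. Lysed; phospho-Akt Ser473 by HTRF after 24 h, 665/615 ratio.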
Active calls of the source: *; i = inactive; ? = inconclusive; . = not tested or not shown. This is a sample that favours compounds with a hit; in the whole collection about 0.45% have one here.

SMILES	S-ASM inh	Menin MLL FP FL	MLL CXXC-DNA inh	Menin-MLL TR inh	MBNL1 CUG block	Akt phos inh
Cc1noc(C)c1CSc1nnc(C)c(=O)[nH]1	-1.6%	0.8	0.4%	8.3%	-3.0%	-108.0%*
CCC(=O)N1CCN(c2ccc(Cl)cc2NC(=O)Cc2ccc(Cl)cc2)CC1	-2.6%	3.0	1.0%	-7.9%	-6.6%	-84.7%*
N#Cc1cccc(-c2nc3cnc(Nc4ccccc4)nc3n(C[C@H]3CCCO3)c2=O)c1	.	?	.	28.2µM*	.	.
O=C(O)c1cc(=O)c2c3nc4ccccc4oc-3cc(=O)c2[nH]1	.	9.4	-11.8%	39.8µM*	.	.
CCOC(=O)/C(C#N)=C/C=C1\C=Cc2ccccc2N1CC	?	?	177.2%	25.1µM*	?	i
COc1ccc(S(=O)(=O)N2CCCCCC2)cc1C(=O)N(C)Cc1ccc(F)cc1	.	.	.	.	.	i
O=C1CCCC/C1=C\Nc1ccc(O)cc1	6.3%	0.5	3.6%	31.6µM*	?	.
Cc1ccc2c(CN3CCN(Cc4ccccc4)CC3)cc(=O)oc2c1	-0.4%	-0.5	5.9%	?	0.7%	i
O=C(Nc1ccc2c(c1)nc1n2CCN(Cc2ccccc2)C1)NC1CCCCC1	76.3%	6.8	21.4%	-2.5%	25.8%	-90.5%*
COc1ccc(O)c(C(=O)CC(=O)c2ccccc2)c1	.	4.3	45.6%	?	0.9%	.
Cc1cc2nc(-c3ccc(SCC(=O)N4CCN(C(=O)c5ccco5)CC4)nc3)[nH]c2cc1C	-26.7%	3.2	-11.5%	4.8%	93.0%	-94.2%*
Cc1cc2oc(=O)cc(CN3CCN(Cc4ccccc4)CC3)c2cc1Cl	-2.2%	5.3	2.3%	-26.7%	-1.2%	-110.5%*
COc1ccccc1N1CCN(C2CCCN(C(=O)c3ccsc3)C2)CC1 (stereo not drawn)	-0.1%	.	.	.	.	i
COc1ccc(CCN2C(=O)c3ccccc3C2c2nnnn2-c2c(C)cccc2C)cc1OC (stereo not drawn)	.	.	.	.	.	i
O=C1CCC/C1=C/Nc1ccc(Cl)cc1	4.1%	-0.1	-1.6%	6.8%	?	i
Cc1cnc(Nc2nc3ccccc3o2)nc1C(=O)Nc1cccc(C(F)(F)F)c1	-10.8%	-0.8	1.5%	-11.9%	17.3%	-94.5%*
CCN(CC)c1ccc(N=Cc2ccc(N(CC)CC)cc2O)cc1	-1.6%	?	?	?	15.4%	i
COc1cc(OC)c(NS(=O)(=O)c2cccc(C(=O)OCC(=O)NCC3CCCO3)c2)cc1Cl (stereo not drawn)	-3.5%	5.9	-8.7%	5.7%	-1.7%	i
COCC(C)NC(=O)c1cccc(Cl)c1 (stereo not drawn)	1.7%	0.0	7.7%	1.8%	-5.4%	-114.0%*
O=C(NCCO)OC1CC2CC1[C@H]1CCCCN1C2=O (stereo partly drawn)	.	.	.	.	.	i
CCn1nnnc1SCC(=O)c1ccc2c(c1)OCCO2	0.3%	3.6	5.7%	-12.5%	10.5%	-104.3%*
COC(=O)CSc1nnc(-c2ccc(NS(=O)(=O)c3ccccc3)cc2)o1	-4.8%	-1.0	-10.0%	-8.1%	4.7%	-110.8%*
NC(=O)CN(C/C=C/c1ccccc1)C/C=C/c1ccccc1	-2.1%	1.3	-8.0%	-27.4%	-2.8%	i
COCCN1CCn2c(nc3cc(NC(=O)NC4CCCCC4)ccc32)C1	126.9%	-1.8	9.7%	-8.6%	11.9%	i
C=CCNC(=O)c1ccccc1NC(=O)c1ccc(Cl)c(S(=O)(=O)Nc2ccccc2)c1	-11.0%	3.3	11.6%	?	2.5%	-88.4%*
COc1ccc(CCC(=O)Nc2cc(Cl)ccc2N2CCN(C)CC2)cc1	2.4%	-0.2	-14.7%	-1.9%	-10.0%	-107.1%*
Cc1cc(=O)[nH]c(SCn2nnc3ccccc3c2=O)n1	-0.6%	1.9	16.7%	-0.7%	-8.3%	-98.9%*
